In ChEMBL document CHEMBL1961873, “Compounds: GSK PKIS; Assays: Nanosyn kinase panel” (2012):

Target: T1, Tyrosine-protein kinase JAK3 (Homo sapiens) (UniProt P52333)
T1 sequence (whole entry): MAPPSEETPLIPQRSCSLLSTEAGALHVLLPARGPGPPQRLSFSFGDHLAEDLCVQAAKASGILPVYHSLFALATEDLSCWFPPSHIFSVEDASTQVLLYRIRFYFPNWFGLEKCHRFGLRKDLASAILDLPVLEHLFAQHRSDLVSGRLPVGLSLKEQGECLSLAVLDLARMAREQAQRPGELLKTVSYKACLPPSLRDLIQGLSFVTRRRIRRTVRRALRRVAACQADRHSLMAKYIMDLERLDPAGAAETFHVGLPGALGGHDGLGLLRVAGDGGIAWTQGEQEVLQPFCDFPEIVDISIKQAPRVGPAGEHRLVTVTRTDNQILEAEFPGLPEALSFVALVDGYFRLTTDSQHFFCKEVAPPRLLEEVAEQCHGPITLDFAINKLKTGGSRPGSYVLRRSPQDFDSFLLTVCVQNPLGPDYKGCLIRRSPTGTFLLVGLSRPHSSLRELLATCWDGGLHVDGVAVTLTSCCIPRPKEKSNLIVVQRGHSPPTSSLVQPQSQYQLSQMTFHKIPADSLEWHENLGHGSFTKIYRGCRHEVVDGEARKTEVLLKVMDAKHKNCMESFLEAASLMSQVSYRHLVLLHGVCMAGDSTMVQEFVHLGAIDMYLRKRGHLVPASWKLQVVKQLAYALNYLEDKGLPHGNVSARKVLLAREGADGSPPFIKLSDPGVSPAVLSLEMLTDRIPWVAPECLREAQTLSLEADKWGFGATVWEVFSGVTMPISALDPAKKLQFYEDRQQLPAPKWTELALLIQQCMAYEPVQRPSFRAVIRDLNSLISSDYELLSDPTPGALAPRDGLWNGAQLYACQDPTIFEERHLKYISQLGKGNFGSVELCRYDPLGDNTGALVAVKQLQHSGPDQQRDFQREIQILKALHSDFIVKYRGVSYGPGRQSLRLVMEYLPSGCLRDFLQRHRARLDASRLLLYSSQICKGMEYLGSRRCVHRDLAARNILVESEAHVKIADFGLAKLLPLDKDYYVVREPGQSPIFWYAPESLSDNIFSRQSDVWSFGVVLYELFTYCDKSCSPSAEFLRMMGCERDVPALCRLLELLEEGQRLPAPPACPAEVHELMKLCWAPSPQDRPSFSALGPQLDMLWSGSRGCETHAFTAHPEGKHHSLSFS
Conditions: at 1 µM

| SMILES | inhibition [%] |
| --- | --- |
| COc1ccc(-c2cc(-c3c[nH]nc3-c3ccccn3)ccn2)cc1 | -0.62 |
| CCCN(CCS(C)(=O)=O)Cc1ccc(-c2ccc3ncnc(Nc4ccc(OCc5cccc(F)c5)c(Cl)c4)c3c2)o1 | 2.79 |
| FC(F)(F)c1cccc(-c2nn3ncccc3c2-c2ccnc(Nc3ccc4c(c3)OCCO4)n2)c1 | 0.66 |
| CCNC(=O)O[C@H]1CN[C@H](C#Cc2cc3ncnc(Nc4ccc(OCc5cccc(F)c5)c(Cl)c4)c3s2)C1 | 1.79 |
| COC(=O)Nc1nc2ccc(S(=O)(=O)c3ccc(NC(=O)Nc4cc(C(F)(F)F)ccc4F)cc3)cc2[nH]1 | 0.84 |
| CC(=O)Nc1cccc(C#Cc2cncnc2Nc2ccc(OCc3cccc(F)c3)c(Cl)c2)c1 | 4.13 |
| CCOc1ccc2c(-c3ccnc(Nc4cccc(C(F)(F)F)c4)n3)cnn2n1 | -0.21 |
| CC(=O)NCc1cccc(C#Cc2cncnc2Nc2ccc(OCc3cccc(F)c3)c(Cl)c2)c1 | 4.46 |
| Cc1cccc2c1NC(=O)/C2=N\Nc1ccc(S(N)(=O)=O)cc1 | 4.14 |
| COc1ccc(-c2nn3ncccc3c2-c2ccnc(Nc3ccc4c(c3)OCCO4)n2)cc1 | -0.04 |
| Fc1ccc(-c2cc(-c3c[nH]nc3-c3ccccn3)ccn2)cc1 | -3.5 |
| CCN(CC)S(=O)(=O)c1ccc(OC)c(Nc2ncc(-c3ccccc3)o2)c1 | 2.16 |
| COc1cccc(-c2c[nH]c3c(N/N=C/c4ccncc4)ncnc23)c1 | 24.9 |
| c1ccc(-c2nc3n(c2-c2ccc4c(c2)OCO4)CCC3)nc1 | -0.04 |
| COc1cccc(-n2ncc3c(N/N=C/c4ccc(F)cc4)ncnc32)c1 | 1.02 |
| Nc1ncc(-c2cccc(S(N)(=O)=O)c2)c2scc(-c3ccc(F)c(Cl)c3)c12 | -0.64 |
| Cc1ccc2c(-c3ccnc(Nc4ccccc4)n3)c(-c3ccc(F)cc3)nn2n1 | 2.61 |

| SMILES | inhibition [%] |
| --- | --- |
| CS(=O)(=O)CCNCc1ccc(-c2ccc3ncnc(Nc4ccc(OCc5ccccc5)c(C(F)(F)F)c4)c3c2)o1 | -1.51 |
| NC(=O)c1sc(-n2cnc3ccc(C(F)(F)F)cc32)cc1OCc1ccccc1Br | 0.92 |
| CCn1c(-c2nonc2N)nc2ccccc21 | 1.16 |
| NS(=O)(=O)c1ccc(Nc2ncc(-c3ccccc3)o2)cc1 | 3.55 |
| COc1ccc2[nH]c3c4[nH]c5ccc(OC)cc5c4c4c(c3c2c1)C(=O)NC4=O | 12.8 |
| Nc1nc(-c2ccc(F)cc2)c(-c2ccc3ncccc3n2)s1 | 1.8 |
| COc1ccc(CNC(=O)c2ccc(-c3cc(-c4nnc(C)o4)ccc3C)cc2)cc1 | 3 |
| O=C(O[C@H]1CN[C@H](C#Cc2cc3ncnc(Nc4ccc(Cc5ccccc5)cc4)c3s2)C1)N1CCOCC1 | -1.16 |
| N#Cc1c(NC(=O)CN2CCOCC2)sc2c1CCCC2 | 1.28 |
| Cc1cccc(Nc2ncc(-c3ccccc3)o2)c1 | -0.44 |
| O=C(Nc1n[nH]c2cc(-c3ccc(F)cc3)ccc12)C1CC1 | -0.96 |
| COC(=O)c1sc(-n2cnc3cc(OC)c(OC)cc32)cc1OCc1ccccc1C(F)(F)F | 10.7 |
| Cc1ccc(O)cc1Nc1ccnc2cc(-c3ccccn3)ccc12 | 0.79 |
| CCc1nn2ncccc2c1-c1ccnc(NC2CC2)n1 | -0.27 |
| CCn1cc(-c2ccnc3[nH]ccc23)c(-c2cccc(NC(=O)Nc3ccc(OCc4ccccc4)cc3)c2)n1 | -0.25 |
| COc1cc2c(cc1Nc1nc(Nc3ccsc3C(N)=O)c3cc[nH]c3n1)N(C(=O)CN(C)C)CCC2(C)C | 1.42 |

Target: Vascular endothelial growth factor receptor 2 (Homo sapiens) (UniProt P35968)
Conditions: at 0.1 µM

Sequence of Vascular endothelial growth factor receptor 2 (Homo sapiens) (P35968 whole entry): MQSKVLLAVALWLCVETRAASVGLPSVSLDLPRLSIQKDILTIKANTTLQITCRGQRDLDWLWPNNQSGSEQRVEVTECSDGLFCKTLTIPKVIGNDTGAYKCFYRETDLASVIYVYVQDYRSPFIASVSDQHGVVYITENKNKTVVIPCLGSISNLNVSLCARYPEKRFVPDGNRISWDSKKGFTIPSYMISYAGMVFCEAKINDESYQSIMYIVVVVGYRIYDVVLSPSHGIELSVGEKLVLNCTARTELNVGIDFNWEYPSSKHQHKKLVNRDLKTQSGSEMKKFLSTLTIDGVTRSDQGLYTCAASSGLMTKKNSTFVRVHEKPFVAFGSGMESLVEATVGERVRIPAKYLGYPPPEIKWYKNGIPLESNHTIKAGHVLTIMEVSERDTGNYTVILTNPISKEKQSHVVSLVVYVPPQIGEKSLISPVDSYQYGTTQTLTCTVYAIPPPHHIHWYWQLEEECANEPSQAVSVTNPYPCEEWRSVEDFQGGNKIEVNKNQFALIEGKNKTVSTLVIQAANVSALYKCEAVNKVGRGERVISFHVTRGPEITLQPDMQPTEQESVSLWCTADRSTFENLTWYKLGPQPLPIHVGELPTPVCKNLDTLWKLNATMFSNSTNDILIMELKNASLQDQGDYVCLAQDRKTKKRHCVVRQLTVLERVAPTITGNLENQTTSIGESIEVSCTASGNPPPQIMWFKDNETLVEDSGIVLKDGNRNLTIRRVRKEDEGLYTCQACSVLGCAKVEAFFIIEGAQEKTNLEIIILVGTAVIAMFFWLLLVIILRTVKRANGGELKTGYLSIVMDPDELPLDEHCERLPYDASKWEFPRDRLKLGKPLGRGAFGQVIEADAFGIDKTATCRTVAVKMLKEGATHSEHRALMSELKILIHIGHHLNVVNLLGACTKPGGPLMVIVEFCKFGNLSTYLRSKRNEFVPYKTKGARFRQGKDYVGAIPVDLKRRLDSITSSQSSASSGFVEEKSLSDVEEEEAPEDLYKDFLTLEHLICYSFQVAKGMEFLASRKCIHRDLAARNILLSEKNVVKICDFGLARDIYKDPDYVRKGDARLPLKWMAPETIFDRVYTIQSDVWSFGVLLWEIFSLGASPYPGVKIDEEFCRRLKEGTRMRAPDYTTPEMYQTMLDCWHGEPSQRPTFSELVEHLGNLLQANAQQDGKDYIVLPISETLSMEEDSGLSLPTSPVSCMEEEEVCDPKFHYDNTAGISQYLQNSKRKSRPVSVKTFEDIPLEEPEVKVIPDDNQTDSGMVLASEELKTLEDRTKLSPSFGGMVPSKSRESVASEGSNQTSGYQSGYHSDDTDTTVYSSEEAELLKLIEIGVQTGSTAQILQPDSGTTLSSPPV

| SMILES | inhibition [%] |
| --- | --- |
| COc1ccc(-c2cc(-c3c[nH]nc3-c3ccccn3)ccn2)cc1 | 12.7 |
| CCCN(CCS(C)(=O)=O)Cc1ccc(-c2ccc3ncnc(Nc4ccc(OCc5cccc(F)c5)c(Cl)c4)c3c2)o1 | 4.89 |
| FC(F)(F)c1cccc(-c2nn3ncccc3c2-c2ccnc(Nc3ccc4c(c3)OCCO4)n2)c1 | 12.6 |
| CCNC(=O)O[C@H]1CN[C@H](C#Cc2cc3ncnc(Nc4ccc(OCc5cccc(F)c5)c(Cl)c4)c3s2)C1 | 6.2 |
| COC(=O)Nc1nc2ccc(S(=O)(=O)c3ccc(NC(=O)Nc4cc(C(F)(F)F)ccc4F)cc3)cc2[nH]1 | 4.59 |
| CC(=O)Nc1cccc(C#Cc2cncnc2Nc2ccc(OCc3cccc(F)c3)c(Cl)c2)c1 | 9.03 |
| CCOc1ccc2c(-c3ccnc(Nc4cccc(C(F)(F)F)c4)n3)cnn2n1 | 4.26 |
| CC(=O)NCc1cccc(C#Cc2cncnc2Nc2ccc(OCc3cccc(F)c3)c(Cl)c2)c1 | 0.67 |
| Cc1cccc2c1NC(=O)/C2=N\Nc1ccc(S(N)(=O)=O)cc1 | 1.56 |
| COc1ccc(-c2nn3ncccc3c2-c2ccnc(Nc3ccc4c(c3)OCCO4)n2)cc1 | 11.3 |
| Fc1ccc(-c2cc(-c3c[nH]nc3-c3ccccn3)ccn2)cc1 | 7.31 |
| CCN(CC)S(=O)(=O)c1ccc(OC)c(Nc2ncc(-c3ccccc3)o2)c1 | 31.3 |
| COc1cccc(-c2c[nH]c3c(N/N=C/c4ccncc4)ncnc23)c1 | 17.6 |
| c1ccc(-c2nc3n(c2-c2ccc4c(c2)OCO4)CCC3)nc1 | 3.58 |
| COc1cccc(-n2ncc3c(N/N=C/c4ccc(F)cc4)ncnc32)c1 | 8.15 |
| Nc1ncc(-c2cccc(S(N)(=O)=O)c2)c2scc(-c3ccc(F)c(Cl)c3)c12 | 6.89 |
| Cc1ccc2c(-c3ccnc(Nc4ccccc4)n3)c(-c3ccc(F)cc3)nn2n1 | 21 |

| SMILES | inhibition [%] |
| --- | --- |
| CS(=O)(=O)CCNCc1ccc(-c2ccc3ncnc(Nc4ccc(OCc5ccccc5)c(C(F)(F)F)c4)c3c2)o1 | 4.72 |
| NC(=O)c1sc(-n2cnc3ccc(C(F)(F)F)cc32)cc1OCc1ccccc1Br | 6.34 |
| CCn1c(-c2nonc2N)nc2ccccc21 | 3.69 |
| NS(=O)(=O)c1ccc(Nc2ncc(-c3ccccc3)o2)cc1 | 6.16 |
| COc1ccc2[nH]c3c4[nH]c5ccc(OC)cc5c4c4c(c3c2c1)C(=O)NC4=O | 42.5 |
| Nc1nc(-c2ccc(F)cc2)c(-c2ccc3ncccc3n2)s1 | 33.2 |
| COc1ccc(CNC(=O)c2ccc(-c3cc(-c4nnc(C)o4)ccc3C)cc2)cc1 | 5.17 |
| O=C(O[C@H]1CN[C@H](C#Cc2cc3ncnc(Nc4ccc(Cc5ccccc5)cc4)c3s2)C1)N1CCOCC1 | -0.84 |
| N#Cc1c(NC(=O)CN2CCOCC2)sc2c1CCCC2 | 4.13 |
| Cc1cccc(Nc2ncc(-c3ccccc3)o2)c1 | 4.96 |
| O=C(Nc1n[nH]c2cc(-c3ccc(F)cc3)ccc12)C1CC1 | 6.51 |
| COC(=O)c1sc(-n2cnc3cc(OC)c(OC)cc32)cc1OCc1ccccc1C(F)(F)F | 15.2 |
| Cc1ccc(O)cc1Nc1ccnc2cc(-c3ccccn3)ccc12 | 78.6 |
| CCc1nn2ncccc2c1-c1ccnc(NC2CC2)n1 | 3.91 |
| CCn1cc(-c2ccnc3[nH]ccc23)c(-c2cccc(NC(=O)Nc3ccc(OCc4ccccc4)cc3)c2)n1 | 0.29 |
| COc1cc2c(cc1Nc1nc(Nc3ccsc3C(N)=O)c3cc[nH]c3n1)N(C(=O)CN(C)C)CCC2(C)C | 8.34 |
